Measurements as given in PubChem BioAssay (Tox21).
Inconclusive results are not listed. A number with no mark means an inactive call. The source made the active and inactive calls. Calls come from the whole dose curve; as a rule, active = well fitted activation curve with a large enough effect in the repeat runs; inconclusive = weak or mixed curves; inactive = no such curve, though single readings can be large or run the other way.

Molecular target: Aryl hydrocarbon receptor (Homo sapiens) (UniProt P35869)
Sequence (P35869 whole entry, looked up): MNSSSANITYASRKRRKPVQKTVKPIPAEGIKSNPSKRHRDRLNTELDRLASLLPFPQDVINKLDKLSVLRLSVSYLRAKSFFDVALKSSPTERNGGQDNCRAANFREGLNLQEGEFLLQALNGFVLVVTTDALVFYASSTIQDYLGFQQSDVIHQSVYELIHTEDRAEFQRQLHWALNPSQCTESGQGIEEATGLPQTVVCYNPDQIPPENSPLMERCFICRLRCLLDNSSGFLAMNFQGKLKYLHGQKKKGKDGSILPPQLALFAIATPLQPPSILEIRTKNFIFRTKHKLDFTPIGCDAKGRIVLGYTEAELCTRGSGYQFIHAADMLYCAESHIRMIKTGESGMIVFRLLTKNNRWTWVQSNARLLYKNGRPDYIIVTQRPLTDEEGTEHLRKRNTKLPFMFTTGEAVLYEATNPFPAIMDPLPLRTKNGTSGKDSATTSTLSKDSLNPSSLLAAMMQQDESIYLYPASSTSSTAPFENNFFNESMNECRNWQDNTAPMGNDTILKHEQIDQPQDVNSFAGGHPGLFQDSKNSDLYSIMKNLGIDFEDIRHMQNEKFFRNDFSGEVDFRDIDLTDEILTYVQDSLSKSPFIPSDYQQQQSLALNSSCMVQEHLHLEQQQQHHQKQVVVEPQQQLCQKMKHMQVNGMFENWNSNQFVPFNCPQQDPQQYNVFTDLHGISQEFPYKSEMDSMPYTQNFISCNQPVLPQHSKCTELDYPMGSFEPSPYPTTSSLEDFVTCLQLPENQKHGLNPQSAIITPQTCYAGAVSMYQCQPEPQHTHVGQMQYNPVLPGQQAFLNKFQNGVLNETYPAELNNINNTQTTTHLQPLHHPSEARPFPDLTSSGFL
Assay: qHTS assay to identify small molecule that activate the aryl hydrocarbon receptor (AhR) signaling pathway (AID 743085); note: nearly all actives have a fitted effect of over 15% in size;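 for activation: HG2L7.5c1 human HepG2 liver cells with stably integrated DRE-driven firefly reporter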
Settings: HepG2 AhR-luc (HG2L7.5c1), luciferase, 24 h; series mostly up to 70.3 µM; activation: at the top concentration
Text: U.S. Tox21 Program National Center for Advancing Translational Sciences [NCATS] NIH Chemical Genomics Center [NCGC] U.S. Environmental Protection Agency [EPA] National Institutes of Environmental Health Sciences [NIEHS] National Toxicology Program [NTP] U.S. Food and Drug Administration [FDA] Tox21 Assay overview: The Aryl hydrocarbon Receptor (AhR), a member of the family of basic helix-loop-helix transcription factors, is crucial to adaptive responses to environmental changes. AhR mediates cellular responses to environmental pollutants such as aromatic hydrocarbons through induction of phase I and II enzymes but also interacts with other nuclear receptor signaling pathways. A cell based HepG2-AhR-luc assay (HG2L7.5c1 cell line, developed by Dr. Michael S. Denison, University of California at Davis, was used to assess the activation of AhR. HepG2 (human hepatocellular carcinoma) cells were stably transfected with an Ah receptor-responsive firefly luciferase reporter gene plasmid containing 20 dioxin responsive elements and luciferase reporter gene. Increased luciferase activity can be used to identify the compounds that induce AhR activation.
Tox21 Assay Protocol Summary: 4000 cells in 5 uL/well were dispensed into white wall/solid bottom 1536-well plates using a Multidrop Combi (Thermo Fisher Scientific Inc., Waltham, MA) dispenser. After the assay plates were incubated at 37C for 5 h, 23 nL of compound or DMSO vehicle was transferred to the assay plates by a pintool station (Kalypsys, San Diego, CA). The plates were incubated at 37C for 24 hr. After 1 ul/well of CellTiter-Fluor reagent (Promega, Madison, WI) was added into the assay plates using a Flying Reagent Dispenser (FRD) (Aurora Discovery, CA), the assay plates were incubated at 37C for 30 min. The fluorescence intensity in the plates was measured using a ViewLux plate reader (PerkinElmer, Shelton, CT), followed by the addition of 4 uL of ONE-Glo Luciferase Assay reagent (Promega) using an FRD (Aurora Discovery). After the assay plates were incubated at room temperature for 30 min, luminescence intensity was measured using a ViewLux plate reader (Perkin Elmer).
% is set by controls: 0 for no effect and ±100 for the full control effect; potency is the fitted concentration of half-maximal effect.

Point of comparison: `COC(=O)c1ccc(OC)cc1`, “activation” value -0.89%. Against it:
- CCC/C=C/CO — higher, -0.664%
- CN1CCC[C@@H]1Cc1c[nH]c2ccc(CCS(=O)(=O)c3ccccc3)cc12 — higher, 4.01%
- CCN(CC)CCNC(=O)COc1ccc(Cl)cc1 — higher, 3.62%
- CCOC(=O)COc1ccc2c(c1)CC(NCC(O)c1cccc(Cl)c1)CC2 (stereo not given) — higher, -0.211%
- O=c1[nH]c(=O)n([C@H]2C[C@H](O)[C@@H](CO)O2)cc1C(F)(F)F — lower, -1.1%
- CCCC1CCC(=O)O1 (stereo not given) — lower, -0.923%
- Cc1ccc([N+](=O)[O-])c(N)c1 — lower, -1.5%
- ICCc1ccccc1 — higher, 5.45%
- CCCCN1C[C@H](O)[C@@H](O)[C@H](O)[C@H]1CO — lower, -2.33%
- COC(=O)N[C@H](C(=O)N[C@@H](Cc1ccccc1)[C@@H](O)CN(Cc1ccc(-c2ccccn2)cc1)NC(=O)[C@@H](NC(=O)OC)C(C)(C)C)C(C)(C)C — higher, 3.39%
- CCN1CC(CCN2CCOCC2)C(c2ccccc2)(c2ccccc2)C1=O (stereo not given) — higher, 1.51%
- CCOC(=O)C(Br)c1ccccc1 (stereo not given) — higher, -0.456%
- CCc1nnc(NS(=O)(=O)c2ccc(N)cc2)s1 — higher, 1.68%
- Cc1ccc(C(C)C)cc1O — higher, -0.379%
- CCCCCCCCCC/C=C/C#N — lower, -1.52%
- O=C(O)c1cccc(Cl)c1Cl — lower, -2.63%
- CO[C@@]1(NC(=O)CSCC#N)C(=O)N2C(C(=O)O)=C(CSc3nnnn3C)CS[C@@H]21 — lower, -1.86%
- CCNCCO — higher, -0.225%
- CC[C@H]1CC[C@H](NCc2cc3c(cc2OC)[C@H]2C[C@H]2C(=O)N3C)[C@H](c2ccccc2)N1 — higher, -0.206%
- O=[N+]([O-])c1nccn1CO[C@@H](CO)[C@H](O)CO — higher, 3.35%
- CC(C)NCC(O)COc1ccc(CCOCC2CC2)cc1 (stereo not given) — higher, 0.629%
- Nc1cccc(S(=O)(=O)O)c1 — higher, -0.79%
- OCc1ccccc1O — higher, 2.26%
- O=CCCc1ccccc1 — higher, -0.739%
- CCCN(CCC)C(=O)C(CCC(=O)O)NC(=O)c1ccccc1 (stereo not given) — higher, 0.261%

`CN(CCCN1c2ccccc2CCc2ccccc21)CC(=O)c1ccc(Cl)cc1` was tested, and the Potency was 29.8 µM (active).
`Cc1cc2nc(N)sc2cc1C` was tested, and the Potency was 6.17 µM (active).
In the case of `O=C(O)C(=O)Cc1c[nH]c2ccccc12`, the Potency is reported as 6.11 µM (active).
With `COc1ccc2nc(NC(=O)Nc3ccccc3)sc2c1` the Potency was 10.6 µM (active).
With `COc1ccccc1N1CCN(CCCNc2cc(=O)n(C)c(=O)n2C)CC1` the Potency was “inactive”.
In the case of `CN(C)Cc1ccccc1`, the Potency is reported as “inactive”.

Point of comparison: `CCCCNc1cc(C(=O)O)cc(S(N)(=O)=O)c1Oc1ccccc1`, “activation” value -1.25% [at 32.5 µM]. Against it:
- CC(CNC1CCCCC1)OC(=O)c1ccccc1 (stereo not given) — higher, -0.101% [at 32.5 µM]
- CCCNC(C)C(=O)Nc1c(C)csc1C(=O)OC (stereo not given) — higher, 0.0632% [at 32.5 µM]
- CN(C)C(=O)NC1(c2ccccc2)CCN(CCC[C@]2(c3ccc(Cl)c(Cl)c3)CCCN(C(=O)c3ccccc3)C2)CC1 — higher, -0.438% [at 32.5 µM]
- CS(=O)(=O)c1ccc([C@@H](O)[C@@H](CF)NC(=O)C(Cl)Cl)cc1 — higher, -0.222% [at 32.5 µM]
- CC(=O)N(CC(O)CN(C(C)=O)c1c(I)c(C(=O)NCC(O)CO)c(I)c(C(=O)NCC(O)CO)c1I)c1c(I)c(C(=O)NCC(O)CO)c(I)c(C(=O)NCC(O)CO)c1I (stereo not given) — higher, -0.365% [at 32.5 µM]

Point of comparison: `COc1ccc(Nc2ccc(OC)cc2)cc1`, “activation” value 7.44% [at 95 µM]. Against it:
- OCc1c2ccccc2cc2ccccc12 — lower, 5.56% [at 95 µM]
